Data as given in PubChem BioAssay (EPA / NIEHS).
Results filed as inconclusive are left out. Active and inactive are the calls of the source. Rule for the calls: active = hit-call score of the fitted dose curve at least 0.9, where 1 is the maximum; inconclusive = response in the unintended direction; inactive = score below 0.9.

These compounds were tested against human Serotonin, 5-Hydroxytryptamine Receptor 6 (5HT6), HTR6 (gene 3362) (UniProt P50406) (assay: NVS_GPCR_h5HT6: NovaScreen (NVS) G Protein-Coupled Receptor Assay for human Serotonin, 5-Hydroxytryptamine Receptor 6 (5HT6) (AID 2283253)).
Sequence of human Serotonin, 5-Hydroxytryptamine Receptor 6 (5HT6), HTR6 (gene 3362) (P50406 whole entry, looked up): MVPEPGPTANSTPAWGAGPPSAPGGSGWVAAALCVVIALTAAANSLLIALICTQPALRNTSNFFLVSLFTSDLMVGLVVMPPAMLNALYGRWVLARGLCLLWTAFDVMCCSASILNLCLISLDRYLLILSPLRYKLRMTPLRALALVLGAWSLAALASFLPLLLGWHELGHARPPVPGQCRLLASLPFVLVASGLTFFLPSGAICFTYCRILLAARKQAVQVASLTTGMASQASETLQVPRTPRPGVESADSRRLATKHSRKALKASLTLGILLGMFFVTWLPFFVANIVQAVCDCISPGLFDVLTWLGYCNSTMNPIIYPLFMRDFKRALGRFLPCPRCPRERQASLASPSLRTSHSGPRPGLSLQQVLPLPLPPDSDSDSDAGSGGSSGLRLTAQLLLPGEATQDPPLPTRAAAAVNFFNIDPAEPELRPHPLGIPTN
Method in brief: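 Filter scintillation counting of radioligand displacement from HEK293-expressed 5HT6, 1 hour post-dose, with loss of signal relative to DMSO. Single 25 uM duplicates first, with concentration series for confirmation.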

SMILES	outcome	AC50
O=[N+]([O-])c1ccc(Oc2ccc(Cl)cc2Cl)cc1	inactive	–
CCCCCOC(=O)c1ccccc1C(=O)OCCCCC	inactive	–
[Cl-].[Cl-].[Hg+2]	–	1.56 µM (active)
CCC[CH2][Sn]([Cl])([CH2]CCC)[CH2]CCC	–	5.51 µM (active)
CCOC(=O)[C@]1(c2ccccc2)Oc2ccccc2[C@@H]1N	–	0.824 µM (active)

Each compound was assayed against human Adenosine A1 Receptor (AdoRA1), ADORA1 (gene 134) (UniProt P30542) (assay: NVS_GPCR_hAdoRA1: NovaScreen (NVS) G Protein-Coupled Receptor Assay for human Adenosine A1 Receptor (AdoRA1) (AID 2283254)).
Sequence of human Adenosine A1 Receptor (AdoRA1), ADORA1 (gene 134) (P30542 whole entry, looked up): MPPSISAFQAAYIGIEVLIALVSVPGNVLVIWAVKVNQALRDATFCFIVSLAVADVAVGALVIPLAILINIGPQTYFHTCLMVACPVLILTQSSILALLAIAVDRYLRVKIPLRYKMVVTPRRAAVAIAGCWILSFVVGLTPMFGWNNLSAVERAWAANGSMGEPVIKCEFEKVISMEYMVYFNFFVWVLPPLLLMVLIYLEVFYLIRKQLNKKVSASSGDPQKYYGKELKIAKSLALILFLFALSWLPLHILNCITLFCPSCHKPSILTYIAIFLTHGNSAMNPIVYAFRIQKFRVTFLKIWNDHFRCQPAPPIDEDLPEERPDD
Procedure: (§1) NVS_GPCR_hAdoRA1 is a biochemical, single-readout assay that uses extracted gene-proteins from Human cortical membranes in a tissue-based cell-free assay. Measurements were taken 1 hour after chemical dosing in a 96-well plate.NVS_GPCR_hAdoRA1 is one of one assay component(s) measured or calculated from the NVS_GPCR_hAdoRA1 assay. It is designed to make measurements of radioligand binding, a form of binding reporter, as detected with scintillation counting signals by Filter-based radiodetection technology.Data from the assay component NVS_GPCR_hAdoRA1 was analyzed into 1 assay endpoint. This assay endpoint, NVS_GPCR_hAdoRA1, was analyzed in the positive analysis fitting direction relative to DMSO as the negative control and baseline of activity. Using a type of binding reporter, loss-of-signal activity can be used to understand changes in the binding as they relate to the gene ADORA1. Furthermore, this assay endpoint can be referred to as a primary readout, because the performed assay has only produced 1 assay endpoint. To generalize the intended target to other relatable targets, this assay endpoint is annotated to the gpcr intended target family, where the subfamily is rhodopsin-like receptor.
(§2) Binding assays used specific radioligands (tritiated, iodinated) with non-radioactive competitive displacement ligands in agonist or antagonist protocols (as indicated) and various reference compounds and inhibitors to titrate specific binding to receptors and transporters. Most enzyme assays (CYPs, kinases, phosphatases, proteases, HDACs) used recombinant protein and specific substrates (fluorescence mostly, some colorimetric and radioactive) and inhibitors, followed by a biochemical separation of substrate and product. All assays for the biochemical HTS were initially run in duplicate at a single concentration (10 uM for CYP450 assays and 25 uM for all others). […] Each assay was run with positive and negative controls, and concurrent controls on every plate. The follow-up (secondary) screen tested active chemical-pairs in concentration series, as well as a few additional assays not tested in the primary screen, some selected negative inactives, and several cases re-run in the concentration series for confirmatory purposes.

SMILES	AC50	outcome
CCC[CH2][Sn]([Cl])([CH2]CCC)[CH2]CCC	25 µM (active)	–
COP(=S)(OC)SCN1C(=O)c2ccccc2C1=O	13.7 µM (active)	–
Nc1ccc(N=Nc2ccccc2)cc1	–	inactive
Cc1cccc(N)c1N	8.22 µM (active)	–

Each compound was assayed against human Serotonin, 5-Hydroxytryptamine Receptor 7 (5HT7), HTR7 (gene 3363) (UniProt P34969) (assay: NVS_GPCR_h5HT7: NovaScreen (NVS) G Protein-Coupled Receptor Assay for human Serotonin, 5-Hydroxytryptamine Receptor 7 (5HT7) (AID 2283255);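 note: hits reduce specific radioligand binding relative to DMSO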).
Sequence of human Serotonin, 5-Hydroxytryptamine Receptor 7 (5HT7), HTR7 (gene 3363) (P34969 whole entry, looked up): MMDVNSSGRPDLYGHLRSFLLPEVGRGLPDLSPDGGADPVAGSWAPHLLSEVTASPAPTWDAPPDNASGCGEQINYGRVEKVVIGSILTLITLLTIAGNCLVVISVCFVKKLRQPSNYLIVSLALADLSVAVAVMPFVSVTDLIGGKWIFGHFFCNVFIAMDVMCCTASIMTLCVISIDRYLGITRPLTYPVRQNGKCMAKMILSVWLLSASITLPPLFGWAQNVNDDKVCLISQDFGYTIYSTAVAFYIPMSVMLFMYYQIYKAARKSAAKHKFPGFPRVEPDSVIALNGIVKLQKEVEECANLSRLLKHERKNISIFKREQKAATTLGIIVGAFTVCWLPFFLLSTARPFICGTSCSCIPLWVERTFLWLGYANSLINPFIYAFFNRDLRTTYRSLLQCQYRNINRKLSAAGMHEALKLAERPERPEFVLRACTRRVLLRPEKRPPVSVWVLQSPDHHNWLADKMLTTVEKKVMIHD
Method in brief: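 Filter-bound radioactivity counted after 1 h, with loss of specific radioligand binding fitted against DMSO. Membrane protein came from CHO cells expressing human 5HT7. Chemicals were tested first at 25 uM in duplicate, then in concentration series if active.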

SMILES	outcome	AC50
CCN(CC)CCO	inactive	–
CCCCCCCCn1sccc1=O	–	17.9 µM (active)
[Cl-].[Cl-].[Hg+2]	–	0.928 µM (active)
CCC[CH2][Sn]([Cl])([CH2]CCC)[CH2]CCC	–	0.354 µM (active)
CCOC(=O)[C@]1(c2ccccc2)Oc2ccccc2[C@@H]1N	–	0.0948 µM (active)
CCCCCCCCOC(=O)c1ccc(C(=O)OCCCCCCCC)c(C(=O)OCCCCCCCC)c1	inactive	–
O=C(N[C@H](c1ccccc1)[C@@H]1CN2CCC1CC2)c1c(Cl)ccc(C(F)(F)F)c1Cl	–	28.5 µM (active)

These compounds were tested against human Adenosine A2a Receptor (AdoRA2a), ADORA2A (gene 135) (UniProt P29274) (assay: NVS_GPCR_hAdoRA2a: NovaScreen (NVS) G Protein-Coupled Receptor Assay for human Adenosine A2a Receptor (AdoRA2a) (AID 2283256)).
Sequence of human Adenosine A2a Receptor (AdoRA2a), ADORA2A (gene 135) (P29274 whole entry, looked up): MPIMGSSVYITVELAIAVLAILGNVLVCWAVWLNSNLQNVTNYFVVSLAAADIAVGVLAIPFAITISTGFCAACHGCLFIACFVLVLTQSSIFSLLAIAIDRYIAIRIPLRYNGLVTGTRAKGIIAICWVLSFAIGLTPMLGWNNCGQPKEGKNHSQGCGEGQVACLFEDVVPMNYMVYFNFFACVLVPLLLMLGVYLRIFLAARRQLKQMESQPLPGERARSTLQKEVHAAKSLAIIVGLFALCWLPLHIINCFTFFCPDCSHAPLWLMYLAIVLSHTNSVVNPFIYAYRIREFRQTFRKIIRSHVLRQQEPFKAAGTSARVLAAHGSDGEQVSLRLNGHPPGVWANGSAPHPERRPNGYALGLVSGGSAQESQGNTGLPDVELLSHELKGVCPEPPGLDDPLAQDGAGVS
Method in brief: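 Compounds screened in duplicate at 25 uM, with actives followed up in concentration series, for displacement of a radioligand from HEK293-derived receptor protein. Bound counts read by filter scintillation at 1.5 hours, DMSO as baseline.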

SMILES	AC50
CCNS(=O)(=O)C(F)(F)C(F)(F)C(F)(F)C(F)(F)C(F)(F)C(F)(F)C(F)(F)C(F)(F)F	14.5 µM (active)
Nc1ccc(Cl)cc1N	2.4 µM (active)
[Cl-].[Cl-].[Hg+2]	5.19 µM (active)
CCC[CH2][Sn]([Cl])([CH2]CCC)[CH2]CCC	6.46 µM (active)
CC(C)(O)c1cnn2c(-c3ccc(F)c(-c4c(F)cccc4C#N)c3)cnc2n1	0.0738 µM (active)
Cc1cccc(N)c1N	4.24 µM (active)

What follows are compounds tested against human Adrenergic, Alpha 2A Receptor (Adra2A), ADRA2A (gene 150) (UniProt P08913) (assay: NVS_GPCR_hAdra2A: NovaScreen (NVS) G Protein-Coupled Receptor Assay for human Adrenergic, Alpha 2A Receptor (Adra2A) (AID 2283257)).
Sequence of human Adrenergic, Alpha 2A Receptor (Adra2A), ADRA2A (gene 150) (P08913 whole entry, looked up): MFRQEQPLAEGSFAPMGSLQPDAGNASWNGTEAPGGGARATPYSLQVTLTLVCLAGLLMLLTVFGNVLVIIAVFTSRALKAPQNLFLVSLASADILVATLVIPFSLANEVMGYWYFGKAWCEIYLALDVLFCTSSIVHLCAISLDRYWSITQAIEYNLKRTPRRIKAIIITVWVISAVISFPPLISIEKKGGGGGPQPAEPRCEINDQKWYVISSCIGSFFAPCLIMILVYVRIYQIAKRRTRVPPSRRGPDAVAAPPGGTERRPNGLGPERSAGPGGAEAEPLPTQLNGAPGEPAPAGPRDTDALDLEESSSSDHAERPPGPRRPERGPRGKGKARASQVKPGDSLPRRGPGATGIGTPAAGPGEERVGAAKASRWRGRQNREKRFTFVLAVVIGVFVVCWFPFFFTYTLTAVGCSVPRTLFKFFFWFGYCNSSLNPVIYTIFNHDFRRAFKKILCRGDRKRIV
Method in brief: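 Displacement of a specific radioligand from HT29 membrane protein was counted by filter scintillation after 1 h. Compounds were screened in duplicate at 25 uM, and actives were retested in concentration series. Fitting was positive-direction against DMSO.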

SMILES	outcome	AC50
CCCCCCCCn1sccc1=O	inactive	–
[Cl-].[Cl-].[Hg+2]	–	2.23 µM (active)
CCC[CH2][Sn]([Cl])([CH2]CCC)[CH2]CCC	–	3.65 µM (active)
CCOC(=O)[C@]1(c2ccccc2)Oc2ccccc2[C@@H]1N	–	6.2 µM (active)

What follows are compounds tested against human Adrenergic, Beta 1 Receptor (Adrb1), ADRB1 (gene 153) (UniProt P08588) (assay: NVS_GPCR_hAdrb1: NovaScreen (NVS) G Protein-Coupled Receptor Assay for human Adrenergic, Beta 1 Receptor (Adrb1) (AID 2283258)).
Sequence of human Adrenergic, Beta 1 Receptor (Adrb1), ADRB1 (gene 153) (P08588 whole entry, looked up): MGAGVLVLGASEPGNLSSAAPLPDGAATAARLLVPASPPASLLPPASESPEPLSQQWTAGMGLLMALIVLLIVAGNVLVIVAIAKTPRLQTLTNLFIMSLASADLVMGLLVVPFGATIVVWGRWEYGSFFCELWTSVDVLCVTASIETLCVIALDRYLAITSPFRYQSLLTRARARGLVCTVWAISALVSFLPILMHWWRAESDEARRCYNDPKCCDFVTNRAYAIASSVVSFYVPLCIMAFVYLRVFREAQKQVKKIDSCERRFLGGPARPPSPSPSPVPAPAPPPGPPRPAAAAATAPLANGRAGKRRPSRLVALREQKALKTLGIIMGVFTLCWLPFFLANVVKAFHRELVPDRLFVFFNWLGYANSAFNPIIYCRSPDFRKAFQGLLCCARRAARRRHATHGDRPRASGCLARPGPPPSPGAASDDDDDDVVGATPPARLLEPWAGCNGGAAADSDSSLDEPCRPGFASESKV
Method in brief: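 Membranes/protein extracted from human neuroepithelioma cells, radioligand competition binding read by filtration and scintillation 2 h post-dose. Single 25 uM duplicate screen, then concentration-response follow-up; DMSO as negative control.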

SMILES	AC50	outcome
CCCCCCCCn1sccc1=O	12.2 µM (active)	–
O=[N+]([O-])c1ccc(Oc2ccc(Cl)cc2Cl)cc1	–	inactive
CCCCCOC(=O)c1ccccc1C(=O)OCCCCC	–	inactive
[Cl-].[Cl-].[Hg+2]	0.303 µM (active)	–
CCC[CH2][Sn]([Cl])([CH2]CCC)[CH2]CCC	1.25 µM (active)	–
CCOC(=O)[C@]1(c2ccccc2)Oc2ccccc2[C@@H]1N	1.41 µM (active)	–
CCCCCCCCOC(=O)c1ccc(C(=O)OCCCCCCCC)c(C(=O)OCCCCCCCC)c1	–	inactive
O=C(N[C@H](c1ccccc1)[C@@H]1CN2CCC1CC2)c1c(Cl)ccc(C(F)(F)F)c1Cl	37.5 µM (active)	–

What follows are compounds tested against human Adrenergic, Alpha 2c Receptor (Adra2C), ADRA2C (gene 152) (UniProt P18825) (assay: NVS_GPCR_hAdra2C: NovaScreen (NVS) G Protein-Coupled Receptor Assay for human Adrenergic, Alpha 2c Receptor (Adra2C) (AID 2283259)).
Sequence of human Adrenergic, Alpha 2c Receptor (Adra2C), ADRA2C (gene 152) (P18825 whole entry, looked up): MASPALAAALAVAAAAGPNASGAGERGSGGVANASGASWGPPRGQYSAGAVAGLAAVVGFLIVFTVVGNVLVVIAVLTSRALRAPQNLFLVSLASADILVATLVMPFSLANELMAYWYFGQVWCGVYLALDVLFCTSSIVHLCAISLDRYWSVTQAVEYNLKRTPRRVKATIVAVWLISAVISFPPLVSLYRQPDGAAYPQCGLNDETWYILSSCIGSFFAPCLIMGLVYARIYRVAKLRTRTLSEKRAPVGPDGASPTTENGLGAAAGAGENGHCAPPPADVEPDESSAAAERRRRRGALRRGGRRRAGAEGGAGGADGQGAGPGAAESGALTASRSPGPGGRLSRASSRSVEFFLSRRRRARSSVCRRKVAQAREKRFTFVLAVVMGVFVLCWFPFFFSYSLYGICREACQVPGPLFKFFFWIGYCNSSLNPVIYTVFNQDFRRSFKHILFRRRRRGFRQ
Procedure: as §1, with “NVS_GPCR_hAdra2C” for “NVS_GPCR_hAdoRA1”, “SF9” for “Human cortical membranes”, “a” for “a tissue-based”, “plate.NVS_GPCR_hAdra2C” for “plate.NVS_GPCR_hAdoRA1”, “NVS_GPCR_hAdra2C,” for “NVS_GPCR_hAdoRA1,”, “ADRA2C.” for “ADORA1.”
as §2, with “The follow-up (secondary) screen tested active chemical-pairs in concentration series, as well as a few additional assays not tested in the primary screen, some selected negative inactives, and several cases re-run in the concentration series for confirmatory purposes.” left out

SMILES	AC50
CCCCCCCCn1sccc1=O	6.02 µM (active)
[Cl-].[Cl-].[Hg+2]	0.227 µM (active)
CCOC(=O)[C@]1(c2ccccc2)Oc2ccccc2[C@@H]1N	0.611 µM (active)

These compounds were tested against Beta-2 adrenergic receptor (Homo sapiens) (UniProt P07550) (assay: NVS_GPCR_hAdrb2: NovaScreen (NVS) G Protein-Coupled Receptor Assay for human Adrenergic, Beta 2 Receptor (Adrb2) (AID 2283261)).
Sequence of Beta-2 adrenergic receptor (Homo sapiens) (P07550 whole entry, looked up): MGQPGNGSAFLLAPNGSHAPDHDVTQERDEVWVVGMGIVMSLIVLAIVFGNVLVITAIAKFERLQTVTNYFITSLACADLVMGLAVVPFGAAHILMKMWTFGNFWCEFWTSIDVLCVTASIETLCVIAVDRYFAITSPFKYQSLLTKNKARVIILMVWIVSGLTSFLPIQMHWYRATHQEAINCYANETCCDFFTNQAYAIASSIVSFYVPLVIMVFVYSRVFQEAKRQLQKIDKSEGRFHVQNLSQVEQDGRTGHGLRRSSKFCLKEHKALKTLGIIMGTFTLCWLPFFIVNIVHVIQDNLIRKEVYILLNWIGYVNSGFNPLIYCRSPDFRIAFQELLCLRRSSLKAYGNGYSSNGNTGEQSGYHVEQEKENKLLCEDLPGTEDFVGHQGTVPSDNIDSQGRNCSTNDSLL
Method in brief: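 Compounds screened in duplicate at 25 uM, then actives in concentration series. Human beta-2 receptor from CHO material, cell-free; radioligand displacement after 1 h measured by filtration and scintillation against DMSO baseline.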

SMILES	outcome	AC50
CN(C)C(=O)Nc1ccc(Cl)cc1	inactive	–
[Cl-].[Cl-].[Hg+2]	–	0.925 µM (active)
CCC[CH2][Sn]([Cl])([CH2]CCC)[CH2]CCC	–	5.47 µM (active)
c1ccc2c(c1)-c1cccc3cccc-2c13	inactive	–
CCOC(=O)[C@]1(c2ccccc2)Oc2ccccc2[C@@H]1N	–	16.8 µM (active)
Cc1cccc(N)c1N	inactive	–

Each compound was assayed against human Adrenergic, Beta 3 Receptor (Adrb3), ADRB3 (gene 155) (UniProt P13945) (assay: NVS_GPCR_hAdrb3: NovaScreen (NVS) G Protein-Coupled Receptor Assay for human Adrenergic, Beta 3 Receptor (Adrb3) (AID 2283262)).
Sequence of human Adrenergic, Beta 3 Receptor (Adrb3), ADRB3 (gene 155) (P13945 whole entry, looked up): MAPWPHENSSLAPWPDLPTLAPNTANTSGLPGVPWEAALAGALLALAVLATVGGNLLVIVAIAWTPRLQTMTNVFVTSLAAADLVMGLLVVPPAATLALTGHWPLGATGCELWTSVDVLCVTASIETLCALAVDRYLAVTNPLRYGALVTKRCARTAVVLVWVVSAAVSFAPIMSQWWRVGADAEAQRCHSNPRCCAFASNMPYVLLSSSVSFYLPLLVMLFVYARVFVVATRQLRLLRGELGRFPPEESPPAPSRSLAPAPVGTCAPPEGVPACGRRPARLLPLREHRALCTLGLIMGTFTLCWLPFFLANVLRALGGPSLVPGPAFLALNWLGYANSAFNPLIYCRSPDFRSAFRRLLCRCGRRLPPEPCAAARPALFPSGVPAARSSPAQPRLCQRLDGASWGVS
Method in brief: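 A cell-free filter binding assay read by scintillation counting, with displacement of a specific radioligand measured after 1 hour. The receptor source was SK-N-MC extracts (cells pretreated with isoproterenol and 8-bromo-cAMP). Compounds were first tested at 25 uM in duplicate and then in concentration series.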

SMILES	outcome	AC50
[Cl-].[Cl-].[Hg+2]	inactive	–
CCC[CH2][Sn]([Cl])([CH2]CCC)[CH2]CCC	–	9.81 µM (active)
CCOC(=O)[C@]1(c2ccccc2)Oc2ccccc2[C@@H]1N	–	4.96 µM (active)
O=C(N[C@H](c1ccccc1)[C@@H]1CN2CCC1CC2)c1c(Cl)ccc(C(F)(F)F)c1Cl	inactive	–

These compounds were tested against Type-1 angiotensin II receptor (Homo sapiens) (UniProt P30556) (assay: NVS_GPCR_hAT1: NovaScreen (NVS) G Protein-Coupled Receptor Assay for human Angiotensin II receptor type 1 (AT1) (AID 2283263)).
Sequence of Type-1 angiotensin II receptor (Homo sapiens) (P30556 whole entry, looked up): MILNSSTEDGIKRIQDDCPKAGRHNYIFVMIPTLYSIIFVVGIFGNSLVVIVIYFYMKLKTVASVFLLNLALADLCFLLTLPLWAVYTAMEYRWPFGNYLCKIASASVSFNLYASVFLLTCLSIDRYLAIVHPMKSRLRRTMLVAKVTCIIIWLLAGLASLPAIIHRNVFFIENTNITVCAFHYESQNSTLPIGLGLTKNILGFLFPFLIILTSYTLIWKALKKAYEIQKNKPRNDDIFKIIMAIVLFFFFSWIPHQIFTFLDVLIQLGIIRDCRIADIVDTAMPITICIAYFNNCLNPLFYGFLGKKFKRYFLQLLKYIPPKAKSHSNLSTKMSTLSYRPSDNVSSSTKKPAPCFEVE
Method in brief: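 Hits from a 25 uM duplicate screen (threshold e.g. 30% inhibition) were run in concentration-response with 50 uM top concentration. Displacement of specific radioligand from KAN-TS membrane preparations measured after 3 h by filter scintillation, DMSO as baseline.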

SMILES	AC50
CCCCCCCCn1sccc1=O	10.9 µM (active)
[Cl-].[Cl-].[Hg+2]	10.7 µM (active)
CCC[CH2][Sn]([Cl])([CH2]CCC)[CH2]CCC	1.78 µM (active)
